The values below come from PubChem BioAssay (NCATS).

Experiment [1] is described as follows: Primary qHTS for Huh7 cytotoxicity: counterscreen for inhibitors of MERS-S pseudotyped particle cell entry (AID 1479147). Background: In qHTS, concentration-response curves come from the screen itself.
Experiment [2] in a line: Primary qHTS for Vero E6 cytotoxicity: counterscreen for inhibitors of SARS-S pseudo-typed particle cell entry (AID 1479150). Note: potency is the fitted concentration of half-maximal effect.
Experiment [3] can be described thus: Confirmatory qHTS for VERO E6 Cytotoxicity Assay: Counterscreen for SARS-CoV-2 CPE Assay (AID 1508605). Note: nearly all actives have a fitted effect of over 60% in size. Note: potency is the fitted concentration of half-maximal effect.
Experiment [4] in a line: Confirmatory qHTS for activators (rescue) of SARS-CoV-2 Cytopathic Effect (CPE) (AID 1508606). Note: nearly all actives have a fitted effect of over 70% in size. Note: potency is the fitted concentration of half-maximal effect.
Experiment [5] in a line: Primary qHTS for inhibitors of MERS-S pseudo-typed particle cell entry (AID 1479149). Note: potency is the fitted concentration of half-maximal effect; nearly all actives have a fitted effect of over 60% in size.
Experiment [6] can be described thus: Primary qHTS for inhibitors of La Crosse Virus (LACV) - induced cell death in SH-SY5Y cells (AID 1508616; active = well fitted inhibition curve with a large enough effect;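 note: top concentration of the series differs between compounds; higher means more rescue of cells from virus-induced death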). The method, boiled down: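 Luminescent ATP readout (ATPLite 1step, 5 min room temperature) measured rescue from LACV-induced death after 6 days of infection at 0.01 MOI; normalized to infected DMSO wells and uninfected DMSO wells.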

Records with an inconclusive call do not appear. Active and inactive are the calls of the source. Unless noted, calls come from the whole dose curve.

As for `CN1CC(=O)N2[C@H](c3ccc4c(c3)OCO4)c3[nH]c4ccccc4c3C[C@@H]2C1=O`, the Potency result in experiment [1] and in experiment [2] was “inactive” each time.

Regarding `COCCOC(=O)C1=C(C)NC(C)=C(C(=O)OC/C=C/c2ccccc2)C1c1cccc([N+](=O)[O-])c1` (stereo unspecified), the Potency entry in experiment [1] and in experiment [2] was “inactive” throughout.

For the molecule `CCCCCC(=O)O[C@]1(C(C)=O)CC[C@H]2[C@@H]3CCC4=CC(=O)CC[C@]4(C)[C@H]3CC[C@@]21C`, the Potency entry in experiment [1] and in experiment [2] was “inactive” throughout.

Turning to `COC(=O)C1=C(C)NC(C)=C(C(=O)OCCN2CCN(C(c3ccccc3)c3ccccc3)CC2)C1c1cccc([N+](=O)[O-])c1` (stereo unspecified), the Potency result in experiment [1] and in experiment [2] was “inactive” throughout.

Consider `OCCN1CCN(CCCN2c3ccccc3C=Cc3ccccc32)CC1`, for which the Potency result in experiment [1] and in experiment [2] was “inactive” each time.

Take `O=C(CCCN1CC=C(n2c(=O)[nH]c3ccccc32)CC1)c1ccc(F)cc1`: the Potency entry in experiment [1] and in experiment [2] was “inactive” each time.

Take `CCCCN(CCCC)CC(O)c1cc(Cl)cc2c1-c1ccc(Cl)cc1/C2=C/c1ccc(Cl)cc1` (stereo unspecified): the Potency result in experiment [1] and in experiment [2] was “inactive” throughout.

Turning to `NC(=NCCCCCCN=C(N)/N=C(\N)Nc1ccc(Cl)cc1)/N=C(\N)Nc1ccc(Cl)cc1`, the Potency result in experiment [1] and in experiment [2] was “inactive” in each case.

Regarding `COc1cccc(CCc2ccccc2OCC(CN(C)C)OC(=O)CCC(=O)O)c1` (stereo unspecified), the Potency entry in experiment [1], in experiment [2] and in experiment [3] was “inactive” each time.

In the case of `CN1CCCCC1CCN1c2ccccc2Sc2ccc(S(C)=O)cc21` (stereo unspecified), the Potency entry in experiment [1], in experiment [2] and in experiment [3] was “inactive” throughout.

`CCCN(CCC)C(=O)C(CCC(=O)OCCCN1CCN(CCOC(=O)Cc2c(C)n(C(=O)c3ccc(Cl)cc3)c3ccc(OC)cc23)CC1)NC(=O)c1ccccc1` (stereo unspecified): the Potency entry in experiment [1], in experiment [2] and in experiment [3] was “inactive” throughout. For the same molecule, the Potency in experiment [4] was 10 µM (active).

Regarding `Clc1ccc(Cn2c(CN3CCCC3)nc3ccccc32)cc1`, the Potency entry in experiment [1] and in experiment [2] was “inactive” throughout.

For `CCCOC(C(=O)OC1CCN(C)CC1)(c1ccccc1)c1ccccc1`, the Potency result in experiment [1], in experiment [2] and in experiment [3] was “inactive” throughout.

`CCN(CC)CCCC(C)Nc1c2ccc(Cl)cc2nc2ccc(OC)cc12` (stereo unspecified): the Potency in experiment [3] is 11.2 µM (active). Moreover, the Potency entry in experiment [4] is “inactive”.

As to `CN(C)CCCN1c2ccccc2Sc2ccc(C(F)(F)F)cc21`, in experiment [4], the Potency was 10 µM (active).

In the case of `O=C1NC2CCCCN2C12CCN(CCCN1c3ccccc3CCc3ccc(Cl)cc31)CC2` (stereo unspecified), the Potency in experiment [5] was 12.6 µM (active). Besides, in experiment [2], the Potency entry is “inactive”.

For `O=C1NCCN1CCN1CCC(c2cn(-c3ccc(F)cc3)c3ccc(Cl)cc23)CC1`, the Potency in experiment [5] is 8.91 µM (active).

For the molecule `c1ccc(-c2ccc(C(c3ccccc3)n3ccnc3)cc2)cc1` (stereo unspecified), the Potency result in experiment [1] and in experiment [3] was “inactive” each time.

On to `CCN(CC)CCNc1ccc(CO)c2sc3ccccc3c(=O)c12`, for which, in experiment [3], the Potency is 10 µM (active). In addition, in experiment [4], the Potency entry is “inactive”.

For `O=C(Oc1cccc2cccnc12)c1ccccc1`, the Potency is 12.6 µM (active) in experiment [5] and 5.62 µM (active) in experiment [2].

With `CC(C(O)c1ccccc1)N(C)CCOC(c1ccccc1)c1ccccc1` (stereo unspecified), the Potency was 22.4 µM (active) in experiment [5] and 10 µM (active) in experiment [4]. The Potency result in experiment [2] and in experiment [3] was “inactive” in each case.

As to `COc1ccc2cc1Oc1ccc(cc1)C[C@H]1c3c(cc4c(c3Oc3cc5c(cc3OC)CCN(C)[C@@H]5C2)OCO4)CCN1C`, the Potency in experiment [5] was 3.55 µM (active); in experiment [3], 11.2 µM (active); in experiment [4], 1 µM (active).

As to `CCN(CC)CCOc1ccc2c(c1)C(=O)c1cc(OCCN(CC)CC)ccc1-2`, in experiment [3], the Potency was 11.2 µM (active).

In the case of `CN1CCCN(C(c2ccccc2)c2ccc(Cl)cc2)CC1` (stereo unspecified), the Potency result in experiment [2] was “inactive”. Further, the Potency in experiment [4] is 10 µM (active).

For `Cc1ccc2nc(N)[nH]c(=O)c2c1Sc1ccncc1`, the Potency result in experiment [2] is “inactive”.

For `NC(N)=N/N=C/c1c(Cl)cccc1Cl`, the Potency result in experiment [2] is “inactive”.

Take `CCCCOc1ccc(C(=O)CCN2CCCCC2)cc1`: the Potency entry in experiment [2] is “inactive”.

For the molecule `CC(C)COCC(CN(Cc1ccccc1)c1ccccc1)N1CCCC1` (stereo unspecified), the Potency in experiment [5] is 8.91 µM (active); in experiment [4], 11.2 µM (active). The Potency entry in experiment [2] and in experiment [3] was “inactive” in each case.

For `Fc1ccc(C(c2ccc(F)cc2)N2CCN(C/C=C/c3ccccc3)CC2)cc1`, the Potency result in experiment [1], in experiment [2] and in experiment [3] was “inactive” each time. Also, the Potency in experiment [4] was 11.2 µM (active).

Consider `CCN(CC)CCOc1ccc(/C(=C(\Cl)c2ccccc2)c2ccccc2)cc1`, for which, in experiment [2], the Potency entry was “inactive”.

As for `COC(=O)[C@H]1[C@H]2C[C@@H]3c4[nH]c5cc(OC)ccc5c4CCN3C[C@H]2C[C@@H](OC(=O)/C=C/c2ccc(O)c(OC)c2)[C@@H]1OC`, the Potency entry in experiment [1], in experiment [2] and in experiment [3] was “inactive” throughout. The Potency in experiment [4] was 12.6 µM (active).

`CN1CCN(CCCN2c3ccccc3Sc3ccc(S(=O)(=O)N(C)C)cc32)CC1`: the Potency result in experiment [3] is “inactive”.

For the molecule `CC1N=C(N)OC1c1ccccc1` (stereo unspecified), the molecule was classed as inactive in experiment [6].
